Measured values reported in PubChem BioAssay (NCI).
The panel holds about 83,000 compounds, 20% with a hit somewhere; the sample as a whole holds those more often.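 Plates (96-well) were seeded with cells, treated with compound at one concentration, and incubated for 48 hours before percent growth was determined.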 Values without a mark were called inactive. The source made the active and inactive calls. How the source made its calls: active means growth percent below 10; inactive means the rest.

Tests used:
Experiment in all cases: NCI-60 one-dose screen, 48 h (100 = growth as untreated, 0 = no growth, -100 = all killed)
Conditions in all cases: 10 µM
SK-MEL-2 melanoma = tested on: SK-MEL-2 melanoma
SN12C renal = tested on: SN12C renal
UO-31 renal = tested on: UO-31 renal
TK-10 renal = tested on: TK-10 renal
ACHN renal = tested on: ACHN renal
CAKI-1 renal = tested on: CAKI-1 renal
A498 renal = tested on: A498 renal
CCRF-CEM leukemia = tested on: CCRF-CEM leukemia
MOLT-4 leukemia = tested on: MOLT-4 leukemia
RPMI-8226 leukemia = tested on: RPMI-8226 leukemia
OVCAR-8 ovarian = tested on: OVCAR-8 ovarian
OVCAR-5 ovarian = tested on: OVCAR-5 ovarian
OVCAR-4 ovarian = tested on: OVCAR-4 ovarian
SK-OV-3 ovarian = tested on: SK-OV-3 ovarian
IGROV1 ovarian = tested on: IGROV1 ovarian
OVCAR-3 ovarian = tested on: OVCAR-3 ovarian
HS 578T breast = tested on: HS 578T breast
NCI/ADR-RES ovarian = tested on: NCI/ADR-RES ovarian
SR leukemia = tested on: SR leukemia

SMILES | growth (SK-MEL-2 melanoma) | growth (SN12C renal) | growth (UO-31 renal) | growth (TK-10 renal) | growth (ACHN renal) | growth (CAKI-1 renal) | growth (A498 renal) | growth (CCRF-CEM leukemia) | growth (MOLT-4 leukemia) | growth (RPMI-8226 leukemia) | growth (OVCAR-8 ovarian) | growth (OVCAR-5 ovarian) | growth (OVCAR-4 ovarian) | growth (SK-OV-3 ovarian) | growth (IGROV1 ovarian) | growth (OVCAR-3 ovarian) | growth (HS 578T breast) | growth (NCI/ADR-RES ovarian) | growth (SR leukemia)
Nc1ccccc1NC(=O)CCCCCCC(=O)Nc1ccc2c(c1)/C(=C/c1ccc[nH]1)C(=O)N2 | -1.9% (active) | 17.4% | 29.1% | 48.1% | 77% | 49.8% | -0.734% (active) | 5.46% (active) | 9.11% (active) | -17.6% (active) | 26.2% | 67% | 35.1% | 38.4% | 49.7% | 29.3% | 27.5% | 93.1% | 
COc1cc(CSc2nc3ccc(Cl)cc3c(=O)n2Cc2ccccc2)cc(OC)c1OC | 21.4% | 38.6% | 27.1% | 73.6% | 40.3% | 26.7% |  | 28.5% | 29.4% | 68.7% | 53% | 46.7% | 52% | 24.4% | 35.3% | -0.909% (active) | 30.5% | 14% | 23.1%
CC(Oc1ccc(Cl)cc1)c1ccccc1 (stereo unspecified) | 112% | 98.1% | 77.6% | 106% |  | 96.5% | 119% | 94.1% | 87.3% | 101% | 110% | 103% | 103% | 103% | 96% | 107% | 104% | 103% | 99.1%
Nc1ccc(Sc2ccc3c4c2cccc4c(=O)n2c4ccccc4nc32)cc1 | 84.1% | 19.2% | 9.28% (active) | 78.6% |  | 5.9% (active) | 58.8% | 44.9% | -6.87% (active) | 50.2% | 50.7% | 85.8% | 74% | 53.9% | 34.5% | 77.8% | 59.6% | 56.6% | 16.1%
COc1ccc(/C=C2\SC(=S)N(CCCN3CCOCC3)C2=O)c(OC)c1 | 99% | 93.8% | 86.8% | 104% | 98% | 94.4% |  | 75.7% | 94.4% | 78.4% | 96.1% | 104% | 91.1% | 105% | 115% | 103% | 99.1% | 92.6% | 72.5%
CCCCCCCCCCCCCCCCCBr | 108% | 98.9% | 91.4% | 108% |  | 97.2% | 64.1% | 94.4% | 96% | 102% | 106% | 100% | 111% | 100% | 103% | 114% | 91.9% | 104% | 92.7%
CCCn1c(=O)c2c(nc(-c3cccc(OCCCCl)c3)n2C)n(CCC)c1=O | 75.6% | 37.3% | 27.8% | 36.5% | 3.03% (active) | 43.7% |  | 86.3% | 73.2% | 83.9% | 33.9% | 73.1% | 0.205% (active) | 7.41% (active) | 30.2% | 21.7% | 31.4% | 35.9% | 59.6%
O=C(Nc1cccc(F)c1)Nc1cccc(Cl)c1 | 101% | 87.4% | 87.1% | 116% | 88.1% | 88.8% |  | 84.4% | 4.94% (active) | 66.6% | 78.6% | 94.9% | 87.2% | 114% | 111% | 14.4% | 97.3% | 89.1% | 49.9%
CC(=O)[C@H]1CC[C@H]2[C@@H]3CC[C@@H]4CC=C(C=O)C[C@]4(C)[C@H]3CC[C@]12C | 99.3% | 93.4% | 84.8% | 85.2% |  | 88.5% | 76.8% | 82.6% | 72.8% | 58.1% | 97.8% | 96.9% | 99% | 95.8% | 89.4% | 107% | 106% | 87.5% | 73.5%
COc1ccc(C(C)=O)cc1N1C(=O)C2C(C1=O)C1(c3ccccc3)C(=O)C2(c2ccccc2)C(c2ccc(C)cc2)=C1c1ccc(C)cc1 (stereo unspecified) | -0.955% (active) | 26.2% | -4.71% (active) | 13.7% | 23.1% | 6.11% (active) |  | 8.66% (active) | 12.6% | 17.2% | 14.5% | 55.7% | 26.2% | 32.2% | 9.07% (active) | 21.4% | 80.7% | 12.7% | 8.77% (active)
CCNC(=S)NN | 128% | 81.7% | 68.4% | 130% | 96.4% | 90.1% |  | 46.2% | 73.3% | 75.9% | 71.1% | 69.3% | 82.2% | 104% | 12.8% | 106% | 100% | 83.8% | 61.6%
CC(C)C[C@H](NC(=O)Cn1ccc2ccccc2c1=O)B(O)O | 63.5% | 75.8% | 50.6% | 11.7% | 29.1% | 40.6% | 30.1% | 15.2% | 9.94% (active) | 11.9% | 88.2% | 76.9% | 93.3% | 96.7% | 107% | 42.3% | 90% | 103% | 
COc1cccc2c1O/C(=C\c1ncc([N+](=O)[O-])n1C)C2=O | -51.5% (active) | -54.2% (active) | -34.7% (active) | -33.7% (active) | 7.42% (active) | -26.5% (active) | -33.4% (active) | 8.19% (active) | -1.08% (active) | -8.69% (active) | -23.3% (active) | -9.04% (active) | 7.16% (active) | -16.6% (active) | -17.7% (active) | -3.72% (active) | -24.3% (active) | -3.54% (active) | 
C=CCN1C(=O)/C(=C\c2ccc3c(c2)CCC3)SC1=S | 94.6% | 102% | 85.6% | 108% |  | 97.5% | 98.9% | 103% | 85.9% | 91.9% | 104% | 99.8% | 106% | 98.6% | 106% | 109% | 112% | 105% | 93.1%
O=C(Nc1ccc(OCc2nnc(-c3ccccc3)o2)c(F)c1)Nc1ccc(Cl)c(Cl)c1 | 72.9% | 64% | 68.5% | 66.2% | 39% | 68.4% | 12.4% | 37.6% | 43.8% | 25.5% | 61.6% | 93.4% | 50.6% | 89.6% | 57.7% | 53.6% | 63.2% | 58.6% | 
O=C(c1ccc(Cl)cc1)c1no[n+]([O-])c1C(=O)c1ccc(Cl)cc1 | 92% | 86.4% | -94.9% (active) | 84.1% |  | -68.6% (active) | 106% | -51.6% (active) | 68.2% | 35.5% | 30.1% | 105% | 92.5% | 105% | -35.8% (active) | 43.2% | 109% | 82.7% | -18.5% (active)
CC(C)OCc1cc(CN2CCN(c3cccc(Cl)c3)CC2)c(O)c2ncccc12 | -59.1% (active) | -4.06% (active) | -6.8% (active) | 5.04% (active) |  | -49.9% (active) | -62.7% (active) | -13.4% (active) | -48.6% (active) | -25% (active) | -15.2% (active) | 38.3% | 15.7% | 13.7% | 8.86% (active) | 2.88% (active) | -0.795% (active) | -27.3% (active) | -30.6% (active)
